In PubChem BioAssay (Tox21):
Values without a mark were called inactive. Records with an inconclusive call do not appear. A call without a number means that no potency is given here. Calls of active or inactive are those of the source. Unless noted, the call rests on the fitted dose curve; in most records, active means well fitted curve in the direction sought with a large enough effect in the repeat runs; inconclusive means weak or mixed curves; inactive means no such curve, though single readings can be large; an effect the other way counts as inactive or inconclusive.

Experiments:
[1] = qHTS assay for small molecule agonists of the p53 signaling pathway (AID 651631; calls by dose curve; further: nearly all actives have a fitted effect of over 15% in size)
Outline: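 Quantitative high-throughput format: 4,000 p53RE-bla HCT-116 cells/well, 5 h pre-incubation, 16 h compound exposure at 37 °C, 2 h room-temperature substrate step, fluorescence intensity measured.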

[2] = qHTS assay for small molecules that induce genotoxicity in human embryonic kidney cells expressing luciferase-tagged ATAD5 (AID 651632); further: nearly all actives have a fitted effect of over 15% in size
Outline: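 Concentration-response screen for ATAD5 upregulation in HEK293T luciferase reporter cells; 16 hr treatment at 37C, then luminescence after 30 min with Amplite at room temperature.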

[3] = qHTS assay for small molecule agonists of the p53 signaling pathway - cell viability (AID 651633; calls by dose curve;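 further: p53RE-bla HCT reporter cells with a stable beta-lactamase p53 reporter; series mostly up to about 83 µM; nearly all actives have a fitted effect of over 30% in size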)
Outline: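 p53RE-bla cells, seeded at 4,000 per well and rested 5 h at 37 C/5% CO2, received compounds in DMSO for 16 h at 37 C. CellTiter-Glo was then added, and luminescence was read after 30 min at room temperature to gauge cytotoxicity.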

[4] = qHTS assay for small molecules that induce genotoxicity in human embryonic kidney cells expressing luciferase-tagged ATAD5 - cell viability (AID 651634; calls by dose curve; further: nearly all actives have a fitted effect of over 25% in size)
Outline: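 15.5 hr compound or vehicle exposure of HEK293T cells expressing luciferase-tagged ATAD5 at 37C; live-cell protease activity is read by fluorescence after 30 min of CellTiter-Fluor.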

[5] = qHTS assay to test for compound auto fluorescence at 590 nm (red) in HepG2 cells (AID 720674)
Outline: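 Intrinsic compound fluorescence in the red window (Ex/Em 540/590 nm) is measured in attached HepG2 cells exposed for 1 hr, DMSO vehicle as baseline, benchmarked to Rose Bengal sodium.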

[6] = qHTS assay to test for compound auto fluorescence at 535 nm (green) in HepG2 cells (AID 720675)
[7] = qHTS assay to test for compound auto fluorescence at 590 nm (red) in HEK293 cells (AID 720679)
Outline: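 Plates of HEK293 cells (10% dialyzed FBS) are treated with 23 nL compound or DMSO vehicle after a 4-5 hr attachment period, incubated overnight at 37C, and read for red fluorescence at 540/590nm.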

[8] = qHTS assay to test for compound auto fluorescence at 535 nm (green) in HEK293 cells (AID 720680)
[9] = qHTS assay to test for compound auto fluorescence at 460 nm (blue) in HEK293 cell free culture (AID 720681)
Outline: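 Test compounds were pinned into cell-free culture medium (DMEM with 10% FBS) and fluorescence was read directly at Ex/Em 405/460 nm. Signals were expressed as fluorescence equivalents of triamterene, with DMSO vehicle as control.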

[10] = qHTS assay to test for compound auto fluorescence at 535 nm (green) in HEK293 cell free culture (AID 720682)
Outline: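 Measurement is a direct plate read of green fluorescence (485 nm in, 535 nm out) after compound addition to serum-supplemented DMEM lacking cells, with fluorescein used to express intensities.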

[11] = qHTS assay to test for compound auto fluorescence at 590 nm (red) in HEK293 cell free culture (AID 720683)
Outline: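 Tox21 10K library compounds were pinned into cell-free DMEM with 10% FBS and fluorescence was read at excitation 540 nm. Activity is expressed as Rose Bengal sodium equivalency.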

[12] = qHTS assay to test for compound auto fluorescence at 590 nm (red) in HepG2 cell free culture (AID 720684)
Outline: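 Ex 540 / Em 590 nm read of compound in cell-free MEM (10% FBS). Rose Bengal sodium reference.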

[13] = qHTS assay to test for compound auto fluorescence at 460 nm (blue) in HepG2 cell free culture (AID 720685)
Outline: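 Cell-free plates of MEM plus 10% FBS received 23 nL compound or DMSO vehicle; blue-channel (405/460 nm) intensity scored against triamterene as reference fluorophore.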

[14] = qHTS assay to test for compound auto fluorescence at 535 nm (green) in HepG2 cell free culture (AID 720686)
[15] = qHTS assay to test for compound auto fluorescence at 460 nm (blue) in HepG2 cells (AID 720687)
Outline: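 Cells (2,000/well in MEM with 10% FBS) attached overnight at 37 C, then were exposed to compound or DMSO for 1 hr at 37 C, 5% CO2. Fluorescence read at Ex/Em 405/460 nm, expressed as triamterene-equivalent signal.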

[16] = target: Glucocorticoid receptor (Homo sapiens) (UniProt P04150); test: qHTS assay to identify small molecule agonists of the glucocorticoid receptor (GR) signaling pathway (AID 720691; active means well fitted activation curve with a large enough effect in the signal ratio in the repeat runs, not every such curve was filed as active; the % refers to the signal ratio)
Chain of Glucocorticoid receptor (Homo sapiens) (P04150 whole entry, looked up): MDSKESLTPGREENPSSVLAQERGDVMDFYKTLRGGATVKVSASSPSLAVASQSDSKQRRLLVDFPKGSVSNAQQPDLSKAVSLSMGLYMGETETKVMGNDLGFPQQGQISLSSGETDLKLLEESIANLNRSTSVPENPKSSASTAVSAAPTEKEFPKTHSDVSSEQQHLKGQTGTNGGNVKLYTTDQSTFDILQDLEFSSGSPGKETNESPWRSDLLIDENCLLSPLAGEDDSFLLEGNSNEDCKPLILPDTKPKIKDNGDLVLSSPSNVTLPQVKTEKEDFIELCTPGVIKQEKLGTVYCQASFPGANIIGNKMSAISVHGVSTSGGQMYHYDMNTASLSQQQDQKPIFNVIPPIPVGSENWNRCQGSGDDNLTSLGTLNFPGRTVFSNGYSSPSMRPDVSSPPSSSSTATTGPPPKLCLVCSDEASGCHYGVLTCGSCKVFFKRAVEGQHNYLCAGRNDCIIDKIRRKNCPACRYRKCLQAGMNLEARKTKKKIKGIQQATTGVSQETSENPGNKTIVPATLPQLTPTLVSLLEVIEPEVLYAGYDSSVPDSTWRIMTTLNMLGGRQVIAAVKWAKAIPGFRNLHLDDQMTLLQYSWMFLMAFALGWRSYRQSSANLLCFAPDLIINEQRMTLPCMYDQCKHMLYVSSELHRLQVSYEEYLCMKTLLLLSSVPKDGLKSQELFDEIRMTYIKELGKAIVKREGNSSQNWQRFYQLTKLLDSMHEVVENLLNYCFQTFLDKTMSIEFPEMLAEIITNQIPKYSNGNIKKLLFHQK
Outline: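 Measures GR pathway activation through a GRE-beta-lactamase reporter stably integrated in HeLa cells, with 18 h compound treatment at 37 C and fluorescence detection using a FRET substrate.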

[17] = target: Glucocorticoid receptor (Homo sapiens) (UniProt P04150); test: qHTS assay to identify small molecule antagonists of the glucocorticoid receptor (GR) signaling pathway (AID 720692; active means well fitted inhibition curve with a large enough effect in the signal ratio in the repeat runs, not every such curve was filed as active; the % refers to the signal ratio)
Outline: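 Tox21 10K library screened in concentration-response for blockade of dexamethasone (5 nM final)-induced GRE-bla reporter activity in HeLa cells; 18 h treatment, fluorescence read.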

[18] = qHTS assay for small molecule disruptors of the mitochondrial membrane potential - cell viability (AID 720634; calls by dose curve;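 further: human HepG2 liver cancer cells; series mostly up to about 83 µM; nearly all actives have a fitted effect of over 20% in size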)
Outline: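 In this qHTS format, HepG2 cells plated overnight were pinned with compound, incubated 1 hr, and assayed for ATP luminescence with CellTiter-Glo after m-MPI dye addition.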

[19] = qHTS assay for small molecule disruptors of the mitochondrial membrane potential (AID 720635); further: potency means the concentration at half of the fitted maximal effect
Outline: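 HepG2 cells (2,000/well) attached overnight at 37C, then took compound for 1 hr at 37C, 5% CO2. Mito-MPS dye was added for 30 min; fluorescence was read at 490/535 nm (monomers) and 540/590 nm (aggregates).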

[20] = qHTS assay to test for compound auto fluorescence at 460 nm (blue) in HEK293 cells (AID 720678)
Outline: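 After cell attachment (4-5 hr, 37C), compounds were pinned onto HEK293 monolayers in 10% dialyzed FBS medium. The blue channel (405/460 nm) was read following overnight culture. Equivalency was calculated against triamterene.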

SMILES	Potency [1]	Potency [2]	Potency [3]	Potency [4]	Potency [5]	Potency [6]	Potency [7]	Potency [8]	Potency [9]	Potency [10]	Potency [11]	Potency [12]	Potency [13]	Potency [14]	Potency [15]	Potency [16]	Potency [17]	Potency [18]	Potency [19]	Potency [20]
CC1(C)CC(O)CC(C)(C)N1	inactive	inactive	inactive	inactive	inactive	inactive	inactive	inactive	inactive	inactive	inactive	inactive	inactive	inactive	inactive	inactive	inactive	–	–	–
C[Si](Cl)(c1ccccc1)c1ccccc1	inactive	inactive	inactive	–	inactive	inactive	inactive	inactive	inactive	inactive	inactive	inactive	inactive	inactive	inactive	inactive	–	inactive	26.6 µM (active)	inactive
CCCC(=O)OCCc1ccccc1	inactive	inactive	inactive	–	inactive	inactive	inactive	inactive	inactive	inactive	inactive	inactive	inactive	inactive	inactive	inactive	–	inactive	inactive	inactive
FC(F)(F)c1cccc(Cl)c1	inactive	inactive	inactive	–	inactive	inactive	inactive	inactive	inactive	inactive	inactive	inactive	inactive	inactive	inactive	inactive	inactive	inactive	–	inactive
C[C@@H](O)[C@H](N)C(=O)O	inactive	inactive	inactive	–	inactive	inactive	inactive	inactive	inactive	inactive	inactive	inactive	inactive	inactive	inactive	inactive	inactive	–	inactive	inactive
c1ccc(SSc2ccccc2)cc1	inactive	inactive	inactive	–	inactive	inactive	inactive	inactive	inactive	inactive	–	inactive	inactive	inactive	inactive	inactive	–	inactive	inactive	inactive
C=CC(C)(CCC=C(C)C)OC=O (centres undefined)	inactive	inactive	inactive	–	inactive	inactive	inactive	inactive	inactive	inactive	–	inactive	inactive	inactive	inactive	inactive	inactive	inactive	inactive	inactive
